This is part of a sample that, as a whole, favours compounds with a hit. Of some 83,000 tested, about 20% had one in any assay.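 Assay: single dose, 48 h. Readout: percent growth (0 = no net growth; negative = cell death). Active: <10.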 A number with no mark means an inactive call. The source made the active and inactive calls.

The text below walks through data of PubChem BioAssay (NCI).

Experiment in all cases: NCI-60 one-dose screen, 48 h (100 = growth as untreated, 0 = no growth, -100 = all killed)
Settings in all cases: 10 µM unless noted

The subject of experiment [1] is SR leukemia.
Experiment [2] concerns RPMI-8226 leukemia.
For experiment [3], the system named is OVCAR-8 ovarian.
Experiment [4] relates to OVCAR-5 ovarian.
For experiment [5], the system named is SK-OV-3 ovarian.
Experiment [6] has as its system IGROV1 ovarian.
The subject of experiment [7] is OVCAR-3 ovarian.
Experiment [8] has as its system HS 578T breast.
Experiment [9] relates to NCI/ADR-RES ovarian.

With `Cc1ccc2c(n1)C(=O)C(Cl)=C(Nc1cccc(C)c1C)C2=O`, the growth in experiment [1] is 6.7% (active); in [2] it was -12.7% (active); in experiment [3] it was -3.5% (active); in [4], -29% (active); in [5], 117%; in experiment [6], -58.4% (active). Besides, the growth was -97.8% (active) in [7], -13% (active) in [8] and -5.45% (active) in experiment [9].

As for `O=C1C(SCc2ccccc2)=C(Cl)CN1c1ccc(Cl)cc1`, the growth is 1.35% (active) in [1]; 88.8% in experiment [2]; 95.2% in experiment [3]; 109% in experiment [4]; 117% in experiment [5]; 104% in [6]. Besides, the growth in [8] was 100%.

For `O=C(CSc1nnc(-c2ccc(Cl)cc2)n1-c1ccccc1)Nc1cccc(F)c1`, the growth was 37.2% in experiment [1]; 40.5% in experiment [2]; 35.7% in experiment [3]; 41.9% in experiment [4]; 78.6% in experiment [5]; 20.3% in [6]. The growth in experiment [7] was 51.9%; in [8], 28%; in experiment [9], 37%.

Take `CCc1cc(O)ccc1Nc1cc(-c2ccc(-n3cccn3)cc2)[nH]n1`: the growth in experiment [1] was 68.9%; in [2], 53.5%; in experiment [3], 58%; in [4], 78.5%; in experiment [5], 87.2%; in experiment [6] it was 86.4%. Besides, the growth is 105% in experiment [8] and 63.8% in experiment [9].

As for `COc1ccc(C2C(C#N)=C(/N=C/c3ccc(Cl)cc3)Oc3c2sc2c(C)cccc32)cc1` (stereo unspecified), the growth in experiment [1] is 16.5%; in experiment [2] it was 22.6%; in [3] it was 23.4%; in experiment [4] it was 34.9%; in [5] it was 42.8%; in experiment [6] it was 23.6%. The growth in experiment [8] was -4.66% (active); in experiment [9], 11.2%.

Take `Cc1ccc(N2CCN(C3=C(Cl)C(=O)c4ncccc4C3=O)CC2)cc1`: the growth is 4.58% (active) in [1]; 11.8% in experiment [2]; 67.9% in experiment [3]; 110% in experiment [4]; 112% in experiment [5]; 58.6% in experiment [6]. Besides, the results for the growth in experiment [8] and in experiment [9] were 79.7% and 55.8%, respectively.

Turning to `CC(Nc1c(C#N)cnc2ccc(-c3cncc(O)c3)cc12)c1ccccc1` (stereo unspecified), the growth was 6.19% (active) in experiment [1]; 11.3% in [2]; 13% in experiment [3]; 25.6% in [4]; -3.84% (active) in experiment [5]; -20.3% (active) in [6]. Also, the results for the growth in experiment [7] and in experiment [9] were 7.92% (active) and 12.4%, respectively.

Consider `CC[C@]12C=CCN3CC[C@@]4(c5ccc(OC)cc5N(C)[C@H]4[C@@](O)(C(=O)OC)[C@@H]1OC(=O)CCN1CCc4ccccc4C1)[C@@H]32`, for which the growth in experiment [1] is 82.2%; in experiment [2] it was 78.4%; in experiment [3], 94.9%; in experiment [4], 96.3%; in [5], 103%; in [6], 81.5%. The growth in experiment [8] was 92%; in experiment [9] it was 80.5%.

Turning to `COc1cc(-c2nc(-c3ccccc3)[nH]c2-c2ccnc(NCCCNS(=O)(=O)c3cccc(F)c3)n2)ccc1F`, the growth in [1] was 77.1%; in experiment [2], 62.4%; in experiment [3] it was 86%; in experiment [4], 118%; in experiment [5], 136%; in [6] it was -69.7% (active). The growth in experiment [7] was 109%; in experiment [8], 103%; in experiment [9], 92.1%.

As to `CCOC(=O)c1cccnc1Nc1ccc(NC(=O)Nc2ccc(Cl)c(C(F)(F)F)c2)cc1`, the growth was 54% in experiment [1]; 16% in experiment [2]; 39.3% in experiment [3]; 85.7% in experiment [4]; 70.1% in [5]; 84.5% in [8]. Also, the growth in [9] was 35.3%.

In the case of `COc1ccc2c(c1)c(-c1nnc(N)nc1-c1c[nH]c3ccc(F)cc13)cn2C`, the growth was 12.5% in experiment [1]; 28.2% in [2]; 59.5% in [3]; 84.2% in experiment [4]; 80.7% in experiment [5]; 45.7% in [6]. Moreover, the results for the growth in experiment [7], in experiment [8] and in [9] were 3.98% (active), 49.8% and 75.2%, respectively.

Take `O=S(=O)(NCCCNc1nccc(-c2[nH]c(-c3ccccc3)nc2-c2ccc(F)c(O)c2)n1)c1ccccc1`: the growth in [1] was 51.5%; in experiment [2], 48.9%; in experiment [3] it was 90.2%; in experiment [4], 155%; in experiment [5], 121%; in [6] it was 114%. Also, the figures for the growth in experiment [7], in experiment [8] and in experiment [9] were 138%, 116% and 108%, respectively.

For `CC(C)Sc1nc(-c2ccccc2)c(C#N)c(N2CCOCC2)n1`, the growth in experiment [1] is 78.9%; in experiment [2], 90.7%; in [3], 69.3%; in experiment [4] it was 59.8%; in experiment [5], 86.8%; in experiment [6] it was 5.14% (active). The growth in experiment [8] is 50%; in experiment [9] it was 71.1%.

As to `O=[N+]([O-])c1ccc(NC(=S)NNC(=S)Nc2ccc(Br)cc2)cc1`, the growth in experiment [1] is 79.4%; in experiment [2], 79.4%; in experiment [3], 98.6%; in experiment [4], 91.4%; in experiment [5], 100%; in experiment [6] it was 71.7%. The results for the growth in experiment [8] and in [9] were 107% and 84.5%, respectively.

As to `O=C1c2ccccc2C23C(=C(c4cncnc4)c4ccccc42)CCCN13` (stereo unspecified), the growth in [1] was 96.1%; in [2] it was 103%; in [3], 104%; in experiment [4], 96.5%; in [5] it was 118%; in [6], 107%. The growth is 95% in experiment [8] and 103% in experiment [9].

Turning to `O=c1c2cc(-c3ccc(F)cc3F)ccc2n(O)c(=O)n1-c1cccc(C(F)(F)F)c1`, the growth in [1] was -0.936% (active); in experiment [2], -19.1% (active); in [3] it was 12%; in experiment [4], 42.3%; in [5], -14.5% (active); in experiment [6], 21.2%. The growth in experiment [8] is -0.801% (active); in experiment [9] it was 3.16% (active).
